In the library only some 4.2% were active in any assay of this set; here they are far more common.
CCHF vOTU inh-1 = CCHFV vOTU protease inhibitors, primary screen, biochemical, Pep-AMC substrate, fluorescence. inhibition, % at 11.5 µM. hit rate 0.55% among 370,000. AID 651958, 2012. Crimean-Congo hemorrhagic fever virus L polyprotein viral ovarian tumor (vOTU) protease …
GDH-TPI inh = GDH-TPI coupling enzyme inhibitors, primary screen, artefact control for M. tuberculosis FBA inhibitor project, biochemical, absorbance, full deck; GDH-TPI coupled enzyme counterscreen, NADH absorbance; AID 588335, 2011; hit rate 1.2% among 360,000; inhibition, % at 4.8 µM
Mtb FBA inh = Mtb FBA enzyme inhibitors, primary screen, biochemical, fluorescence, strain H37Rv | purified M. tuberculosis FBA, fluorescence read-out | inhibition, % at 1 µM | Fructose-bisphosphate aldolase (Mycobacterium tuberculosis (strain ATCC 25618 / H37Rv)), … | AID 588726, 2011 | hit rate 2.3% among 360,000; in the data active = inhibition above about 27%
Mtb betalactam = beta-lactam sensitization of Mtb H37Rv, H37Rv; M. tuberculosis H37Rv growth with meropenem, percent inhibition; inhibition, % at 25 µM; hit rate 0.27% among 330,000; AID 434955, 2010; call rule not given here;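 note: growth measured after seven days incubation then overnight dye step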
RecA splice inh = Mtb RecA intein splicing inhibitors, primary screen, biochemical, fluorescence, HTS. Protein RecA (Mycobacterium tuberculosis (strain ATCC 25618 / H37Rv)), P9WHJ3. cell-free RecA intein splicing. inhibition, % (no concentration beside the values). hit rate 0.75% among 290,000. AID 2221, 2009; in the data active = inhibition above about 30%; inconclusive = no clear call, values can overlap the other calls
Target sequence (P9WHJ3 whole entry, looked up, canonical isoform): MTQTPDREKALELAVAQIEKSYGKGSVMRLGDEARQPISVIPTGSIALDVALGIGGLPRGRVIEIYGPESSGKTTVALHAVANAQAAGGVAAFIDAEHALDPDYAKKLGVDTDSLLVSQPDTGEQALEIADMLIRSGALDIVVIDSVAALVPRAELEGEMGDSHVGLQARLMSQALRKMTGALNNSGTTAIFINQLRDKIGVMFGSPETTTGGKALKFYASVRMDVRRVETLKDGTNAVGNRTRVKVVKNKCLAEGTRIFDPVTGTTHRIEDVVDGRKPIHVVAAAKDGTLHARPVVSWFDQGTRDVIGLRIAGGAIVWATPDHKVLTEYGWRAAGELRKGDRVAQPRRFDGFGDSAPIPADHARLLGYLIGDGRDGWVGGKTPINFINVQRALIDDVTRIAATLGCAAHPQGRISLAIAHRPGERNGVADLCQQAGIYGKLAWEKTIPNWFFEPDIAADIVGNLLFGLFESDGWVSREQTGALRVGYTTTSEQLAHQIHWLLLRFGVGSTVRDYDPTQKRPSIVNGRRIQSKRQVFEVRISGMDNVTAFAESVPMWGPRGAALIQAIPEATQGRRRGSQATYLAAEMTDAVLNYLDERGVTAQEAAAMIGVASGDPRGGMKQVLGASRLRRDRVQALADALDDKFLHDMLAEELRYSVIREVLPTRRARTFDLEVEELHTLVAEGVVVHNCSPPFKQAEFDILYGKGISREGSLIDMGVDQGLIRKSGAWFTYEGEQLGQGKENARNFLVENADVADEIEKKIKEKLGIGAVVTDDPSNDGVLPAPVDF
CCHF vOTU inh-2 = CCHFV vOTU protease inhibitors, confirmation, biochemical, Pep-AMC substrate, fluorescence. shares compounds with CCHF vOTU inh-1. Recombinant CCHFV vOTU. inhibition, % at 11.5 µM. hit rate 17% among 1,900
Hits are given with their value; n = inactive; u = inconclusive; x = not tested or not shown; ! = not confirmed by another sample. Cut-off read from the data, not from the text of the source, unless noted: active = inhibition above about 30%; inactive = the rest.

SMILES	CCHF vOTU inh-1	GDH-TPI inh	Mtb FBA inh	Mtb betalactam	RecA splice inh	CCHF vOTU inh-2
Cc1cc(=O)c2c(o1)C(=O)c1occc1C2=O	106	n	n	x	x	48
Cc1ccc(S(=O)(=O)NC2=C(N3CCN(c4ccccc4F)CC3)C(=O)c3ccccc3C2=O)cc1	53!	n	n	n	n	n
CCOC(=O)C1=C(C)OC(N)=C(C#N)C1c1ccsc1 (stereo unspecified)	x	n	n	n	n	x
CC12CCC(C(=NO)C1=NO)C2(C)C (stereo unspecified)	n	n	n	x	x	x
O=C(CCN1C(=O)NC2(CCCC2)C1=O)Nc1ccc(Sc2ccc(Br)cc2)cc1	n	n	n	x	x	x
O=C1C(=NO)CCc2ccccc21	69	n	n	x	x	82
O=C(Nc1ccc(F)cc1)c1ccccc1Oc1ccc(C(F)(F)F)cc1[N+](=O)[O-]	31	n	n	n	n	n
CCCN(C(=O)c1cn(CCC)c2ccccc12)c1ccc(Oc2cccnc2)cc1	38	x	x	x	x	n
Cc1ccc(NC(=O)CCS(=O)(=O)c2ccccc2)cc1C	n	x	x	x	x	x
C#CCN1CC(N(C)CCOC(=O)c2ccc(C(C)(C)C)cc2)CS1(=O)=O (stereo unspecified)	n	x	x	x	x	x
C=CCn1c(NC(=O)c2ccccc2Cl)c(C#N)c2nc3ccccc3nc21	82	n	n	n	n	45
COc1cccc(-c2cc(C(=O)Nc3ccccc3)c3ccccc3n2)c1	n	n	n	n	n	x
C[C@@H]1COc2cc(Br)ccc2S(=O)(=O)N1Cc1cn(Cc2ccccc2)nn1	n	x	x	x	x	x
Cc1cc(=O)[nH]c(N/N=C/C=C/c2ccccc2)n1	34.6	37.5	n	n	n	n
O=C(N/N=C\c1ccc(-c2ccccc2[N+](=O)[O-])o1)C1COc2cc3ccccc3cc2O1 (stereo unspecified)	n	n	n	n	n	x
COc1ccc(C(=O)CSc2nnc(-c3ccccc3)n2-c2ccc(Cl)cc2)cc1	n	x	x	x	x	x
Cc1nc2c([nH]c3ccccc32)c(=O)n1N	n	n	n	n	n	x
O=C(O)Cn1c2c(c3ccccc31)CCCC2	30	n	n	n	n	n
CC(C)C[C@@H](CN1CCC[C@@H]1CN1C(=S)NC[C@@H]1Cc1ccc(O)cc1)N1C[C@H](Cc2ccc(O)cc2)N(CCc2ccccc2)C1=S	30	x	n	x	x	n
CN(C)c1ccc(NC(=O)Nc2ccc3c(c2)c(=O)n(C)n3Cc2ccccc2)cc1	n	n	n	x	x	x
CCC(=O)N1CCC(C(=O)NC2CCCc3ccccc32)CC1 (stereo unspecified)	n	x	x	x	x	x
C/C(=N\NC(=O)c1cc(-c2cccc(OC(C)C)c2)nc2ccccc12)c1cccnc1	n	n	n	n	n	x
Cc1[nH]c(=O)[nH]c(=O)c1C=CC(=O)NC(CO)CS(=O)Cc1ccccc1 (stereo unspecified)	n	n	n	x	x	x
CS(=O)(=O)c1ccc(N2CCN(S(=O)(=O)c3cccs3)CC2)c([N+](=O)[O-])c1	34.5	n	n	n	x	n
COC(=O)[C@]12C[C@H](CC(=O)NCc3cccc(C(F)(F)F)c3)C(=O)N(CCc3ccc(OC)c(OC)c3)C1=C[C@H](C(C)(C)C)O[C@@H]2C	n	x	x	x	x	x
SMILES	CCHF vOTU inh-1	GDH-TPI inh	Mtb FBA inh	Mtb betalactam	RecA splice inh	CCHF vOTU inh-2
CC1([N+](=O)[O-])COP(=O)(Nc2cccc(Cl)c2)OC1 (stereo unspecified)	38	n	n	x	x	n
CCCCC1C2=C(CC(C)(C)CC2=O)OC2=C1C(=O)CC(C)(C)C2	30	n	n	n	n	n
O=C(N/N=C/c1ccc(-c2ccc(S(=O)(=O)Nc3ncccn3)cc2)o1)c1cc2ccccc2cc1O	41	n	n	n	n	n
C=CCn1c(COc2ccc(C)cc2)nnc1SCC(=O)c1ccc(-c2ccccc2)cc1	29.8	x	x	x	x	n
CCOC(=O)c1c(/N=C/c2cc([N+](=O)[O-])ccc2O)sc(C)c1C	30	n	n	u	n	n
CCCCCCCCCC(=O)N[C@@H]1c2cc(OC)c(OC)cc2C[C@H]1O	31.3	n	n	x	x	n
c1coc(-c2nnc3n2N=C(c2ccc4c(c2)OCO4)CS3)c1	n	x	x	x	x	x
CCCN(CC(=O)Nc1ccccc1OC)C(=O)c1ccc2[nH]c3c(c2c1)CC(C)CC3 (stereo unspecified)	38	n	n	n	x	n
CNC(=O)c1ccsc1NC(=O)c1ccccc1	n	n	n	n	n	x
C=CC[C@@H](CC(=O)N(CCO)Cc1ccccc1)C(=O)N[C@H](COC(=O)[C@@H](CC=C)CC(=O)OC(C)(C)C)c1ccccc1	32	n	n	n	x	n
Nc1c(C(=O)NCCCc2ccccc2)c2nc3ccccc3nc2n1Cc1cccs1	109	n	n	n	32	n
O=c1[nH]c(=O)n(Cc2ccccc2)c2nc(-c3ccc(Oc4ccc(F)cc4)c([N+](=O)[O-])c3)n(CCO)c12	n	n	n	n	n	x
CC(=O)Nc1ccc(N/C=C/C(=O)c2ccco2)cc1	n	n	n	n	n	x
c1ccc2c(c1)ccc1ccccc12	n	n	n	n	x	x
CCOC(=O)N1CCN(C2=C(NS(=O)(=O)c3ccc(C)cc3)C(=O)c3ccccc3C2=O)CC1	82	n	n	n	n	81
Cc1cc(C)c(C#N)c(N2CCN(C(=O)C3COc4ccccc4O3)CC2)n1 (stereo unspecified)	48	n	n	n	x	n
CC(=NNC(=S)Nc1cccc(Cl)c1)c1ccccn1	30	n	n	x	x	n
Cc1cccc2c1[nH]c1nc(N/N=C\c3ccco3)nnc12	37	x	x	u	n	n
O=C1C(=Cc2cn(-c3ccccc3)nc2-c2ccc(OCc3ccccc3)cc2)SC(=S)N1CCS(=O)(=O)O	30	n	n	x	x	n
O=C(Nc1ccc(Cl)c(-c2nc3ccccc3[nH]2)c1)c1ccc2c(c1)OCO2	n	n	n	n	n	x
O=C(Cc1c[nH]c2ccccc12)Nc1ccc(Nc2cccnc2)c(-c2ccc(-c3ccccc3)cc2F)c1	30.4	x	x	x	x	n
COc1ccc(-n2c(SCC(=O)NNC(=S)Nc3ccc(C)cc3)nnc2-c2ccccc2)cc1	n	x	x	x	x	x
CC(=NNC(=O)c1ccncc1)c1ccccc1O	n	n	n	x	x	x
O=c1cc(-c2ccc(O)c(O)c2)oc2c1ccc1ccccc12	33.8	n	n	n	x	n
CN1/C(=C\C(=O)COC(=O)c2ccc(O)cc2)C(C)(C)c2ccccc21	n	n	n	n	n	x
CCN(CC)c1nc(N)c2c(N)nc3c(c2c1C#N)CC(c1ccccc1)O3 (stereo unspecified)	n	n	n	n	n	x
Cc1cccc(C(=O)N/N=C2\CS(=O)(=O)N(C)c3ccsc32)c1	n	n	n	n	n	x
CCNC(=O)N1CCN(c2ccc(N3CCN(C(=O)NCC)[C@@H](C)C3)c(C)c2)[C@H](C)C1	34.7	x	x	x	x	n
